In the supplement of paper PMC10498489:
About 330 (14%) of roughly 2,300 compounds showed activity. These entries were drawn from the full list. Unmarked numbers belong to inactive results.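 Rule for the calls: active = median modified Z-score above 1.96; inactive = 1.96 or below.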

Each molecule was assayed on HepG2 Srxn1-GFP reporter cells (+30 nM CDDO-Me) (assay: Srxn1-GFP intensity median modified Z-score relative to plate median; higher = stronger NRF2 / oxidative stress reporter activation, active = hit call of the paper). Settings: 10 µM; exposure time: 24h.
Procedure, shortened: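 Values give the median, over replicates, of the modified Z-score of GFP intensity on each plate. HepG2 Srxn1-GFP BAC reporter cells were co-treated for 24 h with an NRF2 activator at 30 nM and compound at 10 μM (≤0.1% DMSO) in three replicate plates, then analysed per cell for cytoplasmic GFP on confocal images with at least 100 cells. Scaling used 1.4826 × median absolute deviation.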
In the case of `CCCN(CCC)CCc1cccc2[nH]c(O)cc12` [euspeclibcmpd2384], the “Srxn1-GFP intensity median modified Z-score” value is reported as -0.25.
With `CCN(C(C)=O)c1cccc(-c2ccnc3c(C#N)cnn23)c1` [euspeclibcmpd886] the “Srxn1-GFP intensity median modified Z-score” value was -0.312.
In the case of `CC1(C)C(C=C(Cl)Cl)C1C(=O)OCc1cccc(Oc2ccccc2)c1` (stereo not given) [euspeclibcmpd989], the “Srxn1-GFP intensity median modified Z-score” value is reported as -0.481.
With `CC(N)Cc1ccc(O)cc1` (stereo not given) [euspeclibcmpd2033] the “Srxn1-GFP intensity median modified Z-score” value was -0.0916.
With `O=C1c2ccccc2C(=O)c2ccccc21` [euspeclibcmpd2403] the “Srxn1-GFP intensity median modified Z-score” value was -0.277.
`O=C1C(=O)c2ccccc2-c2ccccc21` was tested, and the “Srxn1-GFP intensity median modified Z-score” value was 0.845.
In the case of `O=C1C=CC(=O)c2ccccc21` [euspeclibcmpd1754], the “Srxn1-GFP intensity median modified Z-score” value is reported as 32.6 (active).
`O=c1c(O)c(-c2ccc(O)c(O)c2)oc2c(O)c(O)cc(O)c12` [euspeclibcmpd1684] was tested, and the “Srxn1-GFP intensity median modified Z-score” value was -0.455.
For `C[C@]12CCC3C(CC[C@H]4C[C@@H](O)CC[C@]34C)C1CCC2=O` (stereo not given in full) [euspeclibcmpd2371], the “Srxn1-GFP intensity median modified Z-score” value was -0.083.
With `N[C@H](CO)Cc1ccccc1` [euspeclibcmpd1743] the “Srxn1-GFP intensity median modified Z-score” value was -0.578.
With `O=[N+]([O-])c1cc([As](=O)(O)O)ccc1O` [euspeclibcmpd2449] the “Srxn1-GFP intensity median modified Z-score” value was 14.6 (active).
With `O=[N+]([O-])c1ccc([As](=O)(O)O)cc1` [euspeclibcmpd2468] the “Srxn1-GFP intensity median modified Z-score” value was 0.0717.
`CC(=O)Nc1cc([As](=O)(O)O)ccc1O` [euspeclibcmpd2446] was tested, and the “Srxn1-GFP intensity median modified Z-score” value was 0.0429.
With `c1cncc(C2=NCCC2)c1` [euspeclibcmpd2209] the “Srxn1-GFP intensity median modified Z-score” value was 0.
With `COc1ccc(/C=C/c2cc(O)cc(O)c2)cc1` [euspeclibcmpd1373] the “Srxn1-GFP intensity median modified Z-score” value was 0.31.
With `COc1cc2c(cc1OC)[C@@]13CCN4CC5=CCOC6CC(=O)N2C1[C@H]6[C@H]5C[C@H]43` (stereo not given in full) [euspeclibcmpd1053] the “Srxn1-GFP intensity median modified Z-score” value was 1.74.
For `C=CCN1CCC23c4c5ccc(O)c4OC2C(=O)CC[C@@]3(O)[C@H]1C5` (stereo not given in full) [euspeclibcmpd455], the “Srxn1-GFP intensity median modified Z-score” value was -0.148.
In the case of `CC(Cc1ccc(O)cc1)NCC(O)c1cc(O)cc(O)c1` (stereo not given) [euspeclibcmpd366], the “Srxn1-GFP intensity median modified Z-score” value is reported as 0.124.
With `C[C@@H]([C@H](O)c1ccccc1)N(C)C` [euspeclibcmpd1255] the “Srxn1-GFP intensity median modified Z-score” value was 0.2.
For `CC(CCc1ccccc1)NC(C)C(O)c1ccc(O)cc1` (stereo not given) [euspeclibcmpd217], the “Srxn1-GFP intensity median modified Z-score” value was 6.08 (active).
With `CC1(C)C(C=C(Cl)Cl)C1C(=O)OC(C#N)c1cccc(Oc2ccccc2)c1` (stereo not given) [euspeclibcmpd1141] the “Srxn1-GFP intensity median modified Z-score” value was -0.358.
With `C=CCc1ccc2c(c1)OCO2` [euspeclibcmpd1477] the “Srxn1-GFP intensity median modified Z-score” value was -0.318.
`O=C(COc1ccc2ccccc2c1)N1CCN(Cc2ccc3c(c2)OCO3)CC1` was tested, and the “Srxn1-GFP intensity median modified Z-score” value was 4.61 (active).
For `O=C(COc1ccc(Br)cc1Cl)N1CCN(Cc2ccc3c(c2)OCO3)CC1`, the “Srxn1-GFP intensity median modified Z-score” value was 0.363.
With `CCOP(=S)(OCC)Oc1nc(Cl)c(Cl)cc1Cl` [euspeclibcmpd1024] the “Srxn1-GFP intensity median modified Z-score” value was 0.883.
With `COc1cccc2c1cc([N+](=O)[O-])c1c(C(=O)O)cc3c(c12)OCO3` [euspeclibcmpd2326] the “Srxn1-GFP intensity median modified Z-score” value was 0.769.
`COC(C)CC(=O)Nc1ccc([N+](=O)[O-])c(C(F)(F)F)c1` (stereo not given) was tested, and the “Srxn1-GFP intensity median modified Z-score” value was 1.79.
In the case of `N=c1ccc(C(N)=O)c[nH]1` [euspeclibcmpd1777], the “Srxn1-GFP intensity median modified Z-score” value is reported as 0.117.
With `CN1C2CC[C@@H]1C[C@@H](OC(=O)C(CO)c1ccccc1)C2` (stereo not given in full) [euspeclibcmpd2101] the “Srxn1-GFP intensity median modified Z-score” value was 0.179.
With `Cc1cc2c(C(C)C)c(O)c(O)c(C=O)c2c(O)c1-c1c(C)cc2c(C(C)C)c(O)c(O)c(C=O)c2c1O` [euspeclibcmpd2093] the “Srxn1-GFP intensity median modified Z-score” value was 3.73 (active).
For `Cc1cc2c(C(C)C)c(O)c(O)c(C=O)c2c(O)c1-c1c(C)cc2c(C(C)C)c(O)c(O)c(C=O)c2c1O` [euspeclibcmpd1471], the “Srxn1-GFP intensity median modified Z-score” value was 3.88 (active).
For `CN1C2CCC1CC(OC(=O)C(CO)c1ccccc1)C2` (stereo not given) [euspeclibcmpd2059], the “Srxn1-GFP intensity median modified Z-score” value was -0.875.
With `CC[C@@]1(O)C(=O)OCc2c1cc1n(c2=O)Cc2cc3ccccc3nc2-1` [euspeclibcmpd1447] the “Srxn1-GFP intensity median modified Z-score” value was -0.602.
In the case of `COP(=O)(OC)C(O)C(Cl)(Cl)Cl` (stereo not given) [euspeclibcmpd866], the “Srxn1-GFP intensity median modified Z-score” value is reported as 3.07 (active).
In the case of `CCC(COC(=O)c1cc(OC)c(OC)c(OC)c1)(c1ccccc1)N(C)C` (stereo not given) [euspeclibcmpd1183], the “Srxn1-GFP intensity median modified Z-score” value is reported as -0.264.
`Oc1ccc2c3c1OC1[C@@H](O)CC[C@@]4(O)[C@@H](C2)N(CC2CCC2)CC[C@]314` (stereo not given in full) [euspeclibcmpd978] was tested, and the “Srxn1-GFP intensity median modified Z-score” value was 0.208.
`COC(=O)C(c1ccccc1)C1CCCCN1` (stereo not given) [euspeclibcmpd885] was tested, and the “Srxn1-GFP intensity median modified Z-score” value was -0.181.
With `CN(C)C(=O)Oc1cccc([N+](C)(C)C)c1` [euspeclibcmpd207] the “Srxn1-GFP intensity median modified Z-score” value was 0.0711.
In the case of `CC(C)c1cc2c(c(O)c1O)[C@@]1(C(=O)O)CCCC(C)(C)C1CC2` (stereo not given in full) [euspeclibcmpd2302], the “Srxn1-GFP intensity median modified Z-score” value is reported as 5.33 (active).
In the case of `c1ccc2c(c1)Nc1ccccc1S2` [euspeclibcmpd928], the “Srxn1-GFP intensity median modified Z-score” value is reported as 0.0728.
`NCCc1c[nH]c2ccccc12` [euspeclibcmpd1506] was tested, and the “Srxn1-GFP intensity median modified Z-score” value was -0.231.
In the case of `NNCc1ccccc1` [euspeclibcmpd1327], the “Srxn1-GFP intensity median modified Z-score” value is reported as 0.32.
With `S=C=NCc1ccccc1` [euspeclibcmpd1105] the “Srxn1-GFP intensity median modified Z-score” value was 100 (active).
With `CC(=O)c1c(O)cc(C)oc1=O` [euspeclibcmpd1006] the “Srxn1-GFP intensity median modified Z-score” value was 15.5 (active).
With `CN(C)C1C(=O)C(C(N)=O)C(=O)[C@@]2(O)C(=O)C3C(=O)c4c(O)ccc(Cl)c4[C@@](C)(O)[C@H]3C[C@@H]12` (stereo not given in full) [euspeclibcmpd61] the “Srxn1-GFP intensity median modified Z-score” value was 0.0407.
For `NCC(CC(=O)O)c1ccc(Cl)cc1` (stereo not given) [euspeclibcmpd593], the “Srxn1-GFP intensity median modified Z-score” value was -0.2.
`CN(C)C1C(=O)C(C(N)=O)C(=O)[C@@]2(O)C(=O)C3C(=O)c4c(O)cccc4[C@@](C)(O)[C@H]3C[C@@H]12` (stereo not given in full) [euspeclibcmpd288] was tested, and the “Srxn1-GFP intensity median modified Z-score” value was 0.167.
`C=C(C)[C@@H]1[C@H]2OC(=O)[C@@H]1[C@]1(O)C[C@H]3O[C@]34C(=O)O[C@H]2[C@]14C` [euspeclibcmpd1351] was tested, and the “Srxn1-GFP intensity median modified Z-score” value was 17.9 (active).
`CC(C)(O)[C@@H]1[C@H]2OC(=O)[C@@H]1[C@]1(O)C[C@H]3O[C@]34C(=O)O[C@H]2[C@]14C` [euspeclibcmpd1439] was tested, and the “Srxn1-GFP intensity median modified Z-score” value was -0.455.
In the case of `CCC(C)C(=O)O[C@@H]1C[C@@]2(C)[C@H](c3ccoc3)OC(=O)CC23OC2(C)OC34[C@H](OC(=O)C(C)C)[C@@]3(O)[C@@H](OC(=O)C5(C)OC5C)[C@@]5(C)C[C@]3(O)[C@@](C)([C@H]5CC(=O)OC)C14O2` (stereo not given in full) [euspeclibcmpd1627], the “Srxn1-GFP intensity median modified Z-score” value is reported as 0.307.
In the case of `COc1c2c(cc3c1OCO3)CC[N+](C)=C2` [euspeclibcmpd2418], the “Srxn1-GFP intensity median modified Z-score” value is reported as 0.209.
For `CNCC(=O)c1ccc(O)c(O)c1` [euspeclibcmpd922], the “Srxn1-GFP intensity median modified Z-score” value was -1.16.
With `CCC1(CC)C(=O)NC(=O)NC1=O` [euspeclibcmpd2126] the “Srxn1-GFP intensity median modified Z-score” value was 0.302.
`COc1ccc2c3c([nH]c2c1)C(C)=NCC3` [euspeclibcmpd2276] was tested, and the “Srxn1-GFP intensity median modified Z-score” value was 66 (active).
`CC1=NCCc2c1[nH]c1cc(O)ccc21` [euspeclibcmpd2357] was tested, and the “Srxn1-GFP intensity median modified Z-score” value was 7.71 (active).
For `Cl[C@H]1[C@H](Cl)[C@@H](Cl)[C@@H](Cl)[C@H](Cl)[C@H]1Cl` [euspeclibcmpd969], the “Srxn1-GFP intensity median modified Z-score” value was 0.0503.
With `CC1C(=O)O[C@@H]2O[C@]3(C)CC[C@H]4[C@H](C)CC[C@@H]1[C@@]24OO3` (stereo not given in full) [euspeclibcmpd1110] the “Srxn1-GFP intensity median modified Z-score” value was 0.987.
In the case of `CC(=O)O[C@@H]1C2CC[C@@H]3C1(C[C@@H](O)[C@@]1(O)[C@@H](C[C@H](O)C1(C)C)[C@]3(C)O)C[C@@]2(C)O` (stereo not given in full) [euspeclibcmpd2325], the “Srxn1-GFP intensity median modified Z-score” value is reported as -0.506.
With `CC(C)(C#N)O[C@@H]1O[C@H](CO)[C@@H](O)[C@H](O)[C@H]1O` [euspeclibcmpd1356] the “Srxn1-GFP intensity median modified Z-score” value was 0.0487.
`CC1C[C@H](C)C[C@H]([C@H](O)CC2CC(=O)NC(=O)C2)C1=O` (stereo not given in full) [euspeclibcmpd437] was tested, and the “Srxn1-GFP intensity median modified Z-score” value was -0.201.
With `C=C[C@H]1C[N@]2CC[C@H]1C[C@@H]2[C@H](O)c1ccnc2ccccc12` [euspeclibcmpd2140] the “Srxn1-GFP intensity median modified Z-score” value was 0.321.
`Cc1nc(=N)c(CNC(=O)N(CCCl)N=O)c[nH]1` [euspeclibcmpd1167] was tested, and the “Srxn1-GFP intensity median modified Z-score” value was -0.0324.
With `N=C(N)NN` [euspeclibcmpd930] the “Srxn1-GFP intensity median modified Z-score” value was -0.0849.
For `CC[C@H]1CN2CCc3cc(OC)c(OC)cc3C2C[C@@H]1CC1NCCc2cc(OC)c(OC)cc21` (stereo not given in full) [euspeclibcmpd109], the “Srxn1-GFP intensity median modified Z-score” value was -1.21.
`CCC(CO)NC(=O)C1=CC2c3cccc4[nH]cc(c34)CC2N(C)C1` (stereo not given) [euspeclibcmpd1928] was tested, and the “Srxn1-GFP intensity median modified Z-score” value was -0.0083.
For `CC(CO)NC(=O)C1=CC2c3cccc4[nH]cc(c34)CC2N(C)C1` (stereo not given) [euspeclibcmpd113], the “Srxn1-GFP intensity median modified Z-score” value was 0.556.
In the case of `CN1CC(C(=O)N[C@]2(C)O[C@@]3(O)[C@@H]4CCCN4C(=O)C(Cc4ccccc4)N3C2=O)C[C@@H]2c3cccc4[nH]cc(c34)C[C@H]21` (stereo not given in full) [euspeclibcmpd97], the “Srxn1-GFP intensity median modified Z-score” value is reported as -0.0377.
For `CC(C)CC1C(=O)N2CCC[C@H]2[C@@]2(O)O[C@](NC(=O)C3=CC4c5cccc6[nH]c(Br)c(c56)CC4N(C)C3)(C(C)C)C(=O)N12` (stereo not given in full) [euspeclibcmpd39], the “Srxn1-GFP intensity median modified Z-score” value was 23.2 (active).
With `CC[C@@H](CO)NC(=O)C1=CC2c3cccc4c3c(cn4C)C[C@H]2N(C)C1` (stereo not given in full) [euspeclibcmpd522] the “Srxn1-GFP intensity median modified Z-score” value was -0.363.
In the case of `CN1CC(C(=O)N[C@]2(C)O[C@@]3(O)C4CCCN4C(=O)C(Cc4ccccc4)N3C2=O)=CC2c3cccc4[nH]cc(c34)CC21` (stereo not given in full) [euspeclibcmpd823], the “Srxn1-GFP intensity median modified Z-score” value is reported as 113 (active).
